Values without a mark were called inactive. The source made the active and inactive calls.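 The calls were made as follows, unless noted: active = mean inhibition above 46.68%, the untreated control wells mean plus 3 SD; inactive = the rest.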

Nuclear receptor coactivator 1 (Homo sapiens), sequence (Q15788 whole entry, looked up, the tested form may be a part): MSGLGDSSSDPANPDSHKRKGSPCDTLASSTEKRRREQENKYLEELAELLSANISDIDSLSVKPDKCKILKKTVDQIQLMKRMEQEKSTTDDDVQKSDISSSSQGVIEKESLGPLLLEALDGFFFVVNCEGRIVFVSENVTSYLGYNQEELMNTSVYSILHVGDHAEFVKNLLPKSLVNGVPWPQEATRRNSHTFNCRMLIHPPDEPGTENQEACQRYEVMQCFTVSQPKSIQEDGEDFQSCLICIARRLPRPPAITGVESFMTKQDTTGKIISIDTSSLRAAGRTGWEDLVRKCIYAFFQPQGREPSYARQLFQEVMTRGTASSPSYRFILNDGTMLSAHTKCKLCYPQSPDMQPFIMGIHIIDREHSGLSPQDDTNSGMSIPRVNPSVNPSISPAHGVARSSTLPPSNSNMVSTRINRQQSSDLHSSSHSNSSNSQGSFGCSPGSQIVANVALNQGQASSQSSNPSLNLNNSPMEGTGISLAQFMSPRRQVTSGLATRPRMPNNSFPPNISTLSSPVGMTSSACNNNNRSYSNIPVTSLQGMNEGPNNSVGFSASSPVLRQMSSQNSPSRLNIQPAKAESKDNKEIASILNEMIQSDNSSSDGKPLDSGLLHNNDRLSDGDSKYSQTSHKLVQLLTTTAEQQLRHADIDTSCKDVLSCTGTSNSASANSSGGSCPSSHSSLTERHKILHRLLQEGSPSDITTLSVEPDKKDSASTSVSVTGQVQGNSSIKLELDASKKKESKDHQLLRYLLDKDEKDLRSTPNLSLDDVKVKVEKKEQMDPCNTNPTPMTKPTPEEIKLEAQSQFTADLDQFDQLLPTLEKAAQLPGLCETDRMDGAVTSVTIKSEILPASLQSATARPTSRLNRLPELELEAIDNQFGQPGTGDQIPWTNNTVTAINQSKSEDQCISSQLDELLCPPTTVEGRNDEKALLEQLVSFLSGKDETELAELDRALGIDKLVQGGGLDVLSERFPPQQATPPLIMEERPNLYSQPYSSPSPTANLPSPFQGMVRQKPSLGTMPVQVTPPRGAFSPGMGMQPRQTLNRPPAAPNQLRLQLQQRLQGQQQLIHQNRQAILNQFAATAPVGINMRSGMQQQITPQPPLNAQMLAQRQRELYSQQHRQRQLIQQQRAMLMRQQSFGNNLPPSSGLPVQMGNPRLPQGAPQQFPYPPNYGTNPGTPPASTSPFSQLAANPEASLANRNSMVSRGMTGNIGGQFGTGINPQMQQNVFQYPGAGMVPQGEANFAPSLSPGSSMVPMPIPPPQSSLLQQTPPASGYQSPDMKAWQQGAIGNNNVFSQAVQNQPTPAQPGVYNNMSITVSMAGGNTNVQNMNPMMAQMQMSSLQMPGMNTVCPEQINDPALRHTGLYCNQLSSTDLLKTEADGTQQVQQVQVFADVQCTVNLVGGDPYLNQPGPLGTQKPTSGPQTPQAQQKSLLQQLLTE

The subject of the first assay is transactivating tegument protein VP16 (Human herpesvirus 1), Gal4-VP16 luciferase reporter. Nature of the assay: repression of VP16-driven luciferase reporter – cell-based, luminescence, high throughput, counter-screen for SRC3 inhibitor project (AID 588794; in the data active = inhibition above about 30%). To be noted: mammalian cells, at 3.6 µM, active compounds read high.
Broadly, the inhibition is the change of the read-out against control, counted positive when it falls. For `COc1ccc(C2=Nn3c([n+](C)c4ccccc43)SC2)cc1`, the inhibition was 68.3% (active).
In the case of `CCOC(=O)C(C(C)=O)c1c(Br)c(O)c(O)c2c(C(=O)c3ccc(C)cc3)coc12` (configuration not stated), the inhibition is 12.5%.
Turning to `N=c1c2c(n(Cc3ccc(F)cc3)c3c1CCC3)CCCC2`, the inhibition is 61.5% (active).
Same read-out and setting: next, `Cc1nc(N)nc(N)c1/C=C/C(C)(C)c1ccc(Cl)cc1`: 29.5% (active).
Same read-out and setting: next, `COCCn1c(C)cc(C(=O)COC(=O)c2ccccc2Br)c1C`: 57% (active); `CC(=O)c1cccc(N=c2scc(-c3ccc(S(=O)(=O)N4CCOCC4)cc3)n2CCO)c1`: 47.4% (active).
Same read-out and setting: next, `CC(=NNC(=S)N1CC2CCC(CC2)C1)c1ccccn1`: 54.8% (active); `O=C(N/N=C/c1ccc[nH]1)c1ccc(COc2cccc3cccnc23)cc1`: 71.8% (active).

Another assay has as its target Nuclear receptor coactivator 1 (Homo sapiens) (UniProt Q15788). Nature of the assay: NCOA1 GAL4-fusion reporter inhibition – cell-based, luminescence, quadruplicate, confirmation (AID 588820).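 Also: 0% = DMSO wells and 100% = gossypol 36 µM treated wells.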 The conditions noted are these: HEK293 GAL4-SRC1 luciferase reporter, at 3.6 µM, active compounds read high.
For the molecule `N=c1ccn(CC(=O)c2ccc(-c3ccccc3)cc2)cc1`, the inhibition is 26.1%.
`C(=NNc1ccc2ccccc2n1)c1ccccn1`: the inhibition is -75.3%.
On the same count and under the same terms, for `CC(=NNC(=S)Nc1ccc(C)cc1)c1ccccn1` the value was 46.8% (active); for `Cc1cc(-c2nnc(SCC(=O)Nc3ccccc3C(F)(F)F)o2)c(C)n1-c1ccccc1`, -7.25%.
In the case of `CCC(=O)NC(c1ccc(Cl)cc1Cl)c1ccc2cccnc2c1O` (configuration not stated), the inhibition was 59.7% (active).
Still for that read-out and setting: next, `CCOc1ccc(C(=O)Nc2cnn(Cc3ccc(Cl)c(Cl)c3)c2)cc1`: 26.8%; `Cc1ccc(-n2c(-c3ccccc3)c[n+]3c2CCc2ccccc2-3)c(C)c1`: 42.5%; `CC1Cc2cc(-c3csc(NC(=O)Cc4cccs4)n3)ccc2N1S(C)(=O)=O` (configuration not stated): -1.43%.
Regarding `Cc1ccc2nc(NC(=O)CSCC(=O)OCC(=O)c3ccccc3)sc2c1`, the inhibition is 7.46%.
Consider `O=c1[nH]cnc2c1nnn2C1OC(CO)C(O)C1O` (configuration not stated), for which the inhibition is -5.97%.
With `Cc1cccc(-n2c(N)c(-c3nc4ccccc4n3C)c3nc4ccccc4nc32)c1`, the inhibition is -14.8%.
`CN(C)c1ccc(/C=C/c2ccc3ccccc3[n+]2C)cc1`: the inhibition was 32.4%.
Regarding `COc1ccc(C(=O)Nc2cnn(Cc3ccc(Cl)cc3)c2)cc1OC`, the inhibition was 23.3%.
For the molecule `CCOC(=O)c1cc2c(=Cc3ccc(N(C)C)cc3)c3ccccc3n2[n+]1C`, the inhibition was 22.9%.
As to `COc1cc(C2c3cc4c(cc3C(OC3OC5COC(c6cccs6)OC5C(O)C3O)C3COC(=O)C23)OCO4)cc(OC)c1O` (configuration not stated), the inhibition is 26%.
Turning to `CCc1nc(N)nc(N)c1-c1ccc(N(C)Cc2ccccc2)c([N+](=O)[O-])c1`, the inhibition is 69.4% (active).
Still for that read-out and setting: next, `Cc1ccc(S(=O)(=O)Nc2ccccc2C(=O)Nc2nc(-c3ccc(F)cc3)cs2)cc1`: 20.1%.
On to `COc1ccc(NC(=O)c2sc(=O)n(Cc3cccc(C(F)(F)F)c3)c2C)cc1OC`, for which the inhibition is 19%.
For the molecule `CC#CC[N+](C)(C)CCCCCCCCCCCC`, the inhibition was 22.1%.
The same measure, in the same setting: next, `Cc1cccc2cc(-c3ccccc3)c(-c3ccccc3)c[n+]12`: 5.14%; `CCN(CC)c1ccc(/C=C/c2ccc3ccc(OC)cc3[n+]2CC)cc1`: 42.6%; `Cc1cc(/C=C2\Sc3ccccc3N2C)cc(C)[n+]1CC1CCCO1` (configuration not stated): 34%.
Regarding `CC(C)CCCCCCCCCCCCC(=O)NCC(=O)NC1C(O)C(O)C(Nc2ncnc3nc[nH]c23)OC1C(O)CO` (configuration not stated), the inhibition was 94.2% (active).
The same measure, in the same setting: for `O=C1NC(=O)C(c2ccc(F)cc2)N1` (configuration not stated) the value was -2.47%; for `CCN(CC)c1ccc(/C=C/c2cccc[n+]2C)c(OC)c1`, 52.2% (active); for `CCc1ccc(/C=C/c2c[nH]c3ccccc23)[n+](CC)c1`, 24.4%.
As to `NC(=O)c1cc([N+](=O)[O-])ccc1NCc1ccc(O)cc1`, the inhibition is 1.01%.
Turning to `CCN(CC)CCCNc1nc2ccccc2c2[nH]c3ccc(OC)cc3c12`, the inhibition was -3.04%.
`CC1=NN(c2nc3ccccc3[nH]2)C(=O)C1Cc1ccccc1` (configuration not stated): the inhibition was 48.1% (active).
The same measure, in the same setting: for `Nc1nc(N)c2c(ccc3c2ccn3Cc2cccc([N+](=O)[O-])c2)n1` the value was 71.1% (active); for `CCN1/C(=C/c2ccc3cc(C)ccc3[n+]2CC)Sc2ccccc21`, 45%; for `CC(C)(C)c1ccc(-c2cn(-c3ccc(Br)cc3)c3[n+]2CCCS3)cc1`, 52.1% (active).
Consider `COc1ccc(C2=Nn3c([n+](C)c4ccccc43)SC2)cc1`, for which the inhibition is 21.8%.
`CCOC(=O)C(C(C)=O)c1c(Br)c(O)c(O)c2c(C(=O)c3ccc(C)cc3)coc12` (configuration not stated): the inhibition was 12.7%.

The record behind these values is PubChem BioAssay.
